MmCpn inh: inhibitors of Methanococcus maripaludis chaperonin TRiC (MmCpn); purified Mm-Cpn ATPase, ADP Transcreener TR-FRET; Potency, µM (doses to about 76.9 µM), for inactives: at the top dose activity, negative = inhibition, most hits filed as inhibitors; AID 504842; hit rate 0.031% among 330,000; further: potency means the concentration at half of the fitted maximal effect; on the % scale 0 is the no-effect control and ±100 the full control effect; nearly all actives have a fitted effect of over 80% in size
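25 nM Mm-CPN + cpd, 10 min 37°C; + 10 uM ATP, 30 min 37°C; buffer 30 mM Tris pH 7.4, 100 mM KCl, 5 mM MgCl2, 1 mM DTT; Transcreener ADP HTRF detection 30 min RT.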
FUS suppressor: rescues growth of FUS-expressing yeast. S. cerevisiae FUS-expressing, growth rescue, OD600, 24 h. Potency, µM (series often up to 76.6 µM), most hits filed as activators. hit rate 0.24% among 390,000;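 further: potency means the concentration at half of the fitted maximal effect; plate controls were DMSO vehicle for no effect and reference control for full effect; nearly all actives have a fitted effect of over 55% in size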
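Steps: raffinose overnight preculture; dilution to OD 0.005 in 2% galactose minimal medium; compound addition (concentration series); 24hr at 30C, 99% humidity; absorbance read at 600 nm.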
CCT chaperon mod: modulators of cytosolic chaperonin (CCT/TRiC) activity; purified chaperonin ATPase assay, HTRF ADP detection, 30 min; activity change, % (concentration not given with the values), hits read low; hit rate 0.3% among 360,000; AID 651819; in the data active means activity change below about -30%; further: on the % scale 0 is the no-effect control and ±100 the full control effect
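We incubate TRiC, 40 or 20 nM final, with library compounds at 76 uM and 10 uM ATP for 30 min at 37 °C. ADP formed is detected with Transcreener HTRF reagents after 30 min at room temperature.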
TDP-43 yeast inh: TDP-43 toxicity inhibition in yeast. TDP-43 expressing yeast growth rescue, BacTiter-Glo, 24 h. Potency, µM (series often up to 46.1 µM), for the others: top-dose growth rescue (activation), most hits filed as activators. hit rate 1.8% among 410,000. AID 652104; further: potency means the concentration at half of the fitted maximal effect; % of control where 0% means no effect; nearly all actives have a fitted effect of over 50% in size
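Luminescence from BacTiter-Glo reports growth of TDP-43-expressing yeast after 24 hr at 30 deg C with compound. Cells were raffinose-pregrown to mid-log, then seeded in galactose medium at OD600=0.02.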
Abeta yeast res: compounds reversing amyloid beta toxicity in yeast. Potency, µM (highest dose often 46.1 µM), usual class: activators. yeast expressing A-beta42, growth rescue, OD600, 48 h; response scale: 0% DMSO, 100% iron-clioquinol control. hit rate 0.063% among 410,000; further: potency means the concentration at half of the fitted maximal effect; nearly all actives have a fitted effect of over 55% in size
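Yeast growth medium received pinned compounds, then yeast cells expressing toxic A-beta were added; plates incubated at 30 C for 48 hr. Growth read as absorbance at 600 nm, normalized to DMSO and equimolar FeCl3 plus clioquinol controls.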
aSyn yeast inh: inhibitors of alpha-synuclein toxicity in yeast | Yeast expressing alpha-synuclein, growth rescue, BacTiter-Glo, 24 h | Potency, µM (top dose mostly 46.1 µM), inactives show top-dose growth rescue (activation), actives largely listed as activators | hit rate 0.14% among 370,000; further: potency means the concentration at half of the fitted maximal effect; % of control where 0% means no effect; nearly all actives have a fitted effect of over 65% in size
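Rescue of yeast growth: cells expressing toxic alpha-synuclein, induced in galactose at OD600 0.02, incubated with compound 24 h at 30 C. ATP luminescence quantified growth; inhibitors of toxicity appear as activators.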
* hit, by the source's call; [ ] = dose if it differs, or a comment. The list is not random: actives were taken first. Their share in the collection is about 2.3%. Unless noted, the call rests on the fitted dose curve; in most records, active means well fitted curve in the direction sought with a large enough effect; inconclusive means small, poorly fitted or top-dose-only effect, or another doubt; inactive means no such curve, though single readings can be large; an effect the other way counts as inactive or inconclusive.

How did O=C(CN1CCCc2ccccc21)NCc1ccc2c(c1)OCO2 do in these assays?
MmCpn inh: -1%; FUS suppressor: inactive; CCT chaperon mod: 1; TDP-43 yeast inh: 11µM*; Abeta yeast res: inactive; aSyn yeast inh: 15%

How did Cc1cccc(OCCCSc2nc3ccccc3[nH]2)c1 do in these assays?
MmCpn inh: -2%; FUS suppressor: inactive; CCT chaperon mod: 0; TDP-43 yeast inh: 20µM*; Abeta yeast res: inactive; aSyn yeast inh: -16%

How did Cc1ccc(NC(=O)CSCc2c(C)noc2C)cc1C do in these assays?
MmCpn inh: 1%; FUS suppressor: inactive; CCT chaperon mod: -44*; TDP-43 yeast inh: -8%; Abeta yeast res: inactive; aSyn yeast inh: 11%

What do the screens show for `COc1cccc(CNC(=O)c2c(C)nn(-c3cccc(C)c3)c2-n2cccc2)c1`?
FUS suppressor: inactive; TDP-43 yeast inh: 35µM*; Abeta yeast res: inactive

How did O=C(NC(=S)NCc1ccncc1)c1ccccc1 do in these assays?
MmCpn inh: 0%; FUS suppressor: inactive; CCT chaperon mod: -4; TDP-43 yeast inh: 7%; Abeta yeast res: inactive; aSyn yeast inh: -9%

What do the screens show for `CNc1nc(Nc2ccc(C)c(Cl)c2)c2cnn(C)c2n1`?
MmCpn inh: -3%; FUS suppressor: inactive; CCT chaperon mod: 2; TDP-43 yeast inh: 14µM*; Abeta yeast res: inactive; aSyn yeast inh: 1%

Results for CCOC(=O)CSc1nc2cc3c(cc2cc1C#N)OCCO3 ?
MmCpn inh: -28%; FUS suppressor: inactive; CCT chaperon mod: -39*; TDP-43 yeast inh: -10%[9.22 µM]; Abeta yeast res: inactive; aSyn yeast inh: -5%

Results for O=C(c1ccco1)N(Cc1ccc([N+](=O)[O-])cc1)c1ccc(Br)cc1 ?
MmCpn inh: 0%; FUS suppressor: inactive; CCT chaperon mod: -1; TDP-43 yeast inh: 32µM*; Abeta yeast res: inactive; aSyn yeast inh: 1%

Results for Cn1nc([N+](=O)[O-])nc1N1CCOCC1 ?
MmCpn inh: -3%; FUS suppressor: inactive; CCT chaperon mod: -44*; TDP-43 yeast inh: -4%[0.397 µM]; Abeta yeast res: inactive; aSyn yeast inh: 1%

What do the screens show for `CC(C)=CC([C@]12C[C@H](CO)N[C@@H]1Nc1ccccc12)S(=O)(=O)c1ccccc1` (some centres not stated)?
FUS suppressor: inactive

How did CNC(=O)c1c(NC(=O)c2cccc(C)c2)sc2c1CCC2 do in these assays?
MmCpn inh: -16%; FUS suppressor: inactive; CCT chaperon mod: -2; TDP-43 yeast inh: 14µM*; Abeta yeast res: inactive; aSyn yeast inh: -8%

Results for CCOc1ccc(C(=O)CCC(=O)N(CC)CC(=O)NCc2cccs2)cc1 ?
MmCpn inh: -1%; FUS suppressor: inactive; CCT chaperon mod: -3; TDP-43 yeast inh: -9%; Abeta yeast res: inactive; aSyn yeast inh: -2%

Results for O=C1OC(/C(=C\NCc2ccccc2)[N+](=O)[O-])c2ccccc21 (configuration not stated) ?
MmCpn inh: 1%; FUS suppressor: inactive; CCT chaperon mod: -3; TDP-43 yeast inh: 0%; Abeta yeast res: inactive; aSyn yeast inh: 11%

What do the screens show for `O=C(COc1ccc2ccccc2c1)N1c2ccccc2Sc2ccccc21`?
MmCpn inh: inconclusive; FUS suppressor: inconclusive; CCT chaperon mod: -5; TDP-43 yeast inh: -19%; Abeta yeast res: inactive; aSyn yeast inh: 5%

What do the screens show for `Cc1cc(Nc2ccccc2)nc(-c2ccccc2O)n1`?
MmCpn inh: 0%; FUS suppressor: inactive; CCT chaperon mod: -1; TDP-43 yeast inh: 1%; Abeta yeast res: inactive; aSyn yeast inh: -26%

What do the screens show for `O=C(NCCSc1c[nH]c2ccccc12)c1ccc(Br)o1`?
MmCpn inh: 3%; FUS suppressor: inactive; CCT chaperon mod: 0; TDP-43 yeast inh: 18µM*; Abeta yeast res: inactive; aSyn yeast inh: 10%

Results for CCOc1cc(/C=N/NC(=O)CN2CCCCC2)ccc1OCc1ccc(Cl)cc1 ?
MmCpn inh: 1%; FUS suppressor: inactive; CCT chaperon mod: -1; TDP-43 yeast inh: 6%; Abeta yeast res: inactive; aSyn yeast inh: 9%

Results for c1ccc2c(c1)nc(N1CCOCC1)c1nncn12 ?
MmCpn inh: 0%; FUS suppressor: inactive; CCT chaperon mod: -4; TDP-43 yeast inh: 0%; Abeta yeast res: inactive; aSyn yeast inh: -5%

Results for Cc1ccccc1CNC1CCC12CCC(c1ccccc1)CC2 (configuration not stated) ?
FUS suppressor: inactive

Results for CSc1nncc(/C(C)=N/O)n1 ?
MmCpn inh: 0%; CCT chaperon mod: -57*; TDP-43 yeast inh: 13%; Abeta yeast res: inactive; aSyn yeast inh: 0%

How did N/C(=N\OC(=O)c1ccccc1)c1ccccn1 do in these assays?
MmCpn inh: 1%; FUS suppressor: inactive; CCT chaperon mod: 1; TDP-43 yeast inh: -20%[0.397 µM]; Abeta yeast res: inactive; aSyn yeast inh: -34%

How did Cn1nnnc1SCCCNCc1cc(Br)ccc1OCc1ccccc1 do in these assays?
FUS suppressor: inactive; TDP-43 yeast inh: 0%[9.22 µM]; Abeta yeast res: inactive

What do the screens show for `O=C(Nc1ccc(Nc2ccccc2)cc1)c1ccc(Cl)c([N+](=O)[O-])c1`?
MmCpn inh: 1%; FUS suppressor: inconclusive; CCT chaperon mod: 0; TDP-43 yeast inh: -21%; Abeta yeast res: inactive; aSyn yeast inh: 1%

What do the screens show for `O=C(NC(=S)Nc1ccc(S(=O)(=O)N2CCCCC2)cc1)c1cccs1`?
MmCpn inh: -3%; CCT chaperon mod: -1; TDP-43 yeast inh: -7%; Abeta yeast res: inactive; aSyn yeast inh: 9%

How did CCOC(=O)C1CCCN(C(=O)Cn2c(=O)cc(C)c3c(C)nn(C)c32)C1 (configuration not stated) do in these assays?
FUS suppressor: inactive; TDP-43 yeast inh: 27%; Abeta yeast res: inactive

How did CCOc1ccc(/C=C2\NCCc3cc(OCC)c(OCC)cc32)cc1OCC do in these assays?
FUS suppressor: inactive

How did C#Cc1ccc(NC(=O)C2(C)CCN2C(=O)Cc2ccc(C(C)(C)C)cc2)cc1 (configuration not stated) do in these assays?
FUS suppressor: inactive; CCT chaperon mod: 0; TDP-43 yeast inh: 22%; Abeta yeast res: inactive; aSyn yeast inh: 1%

Results for COc1ccc(-c2onc(C)c2C)cc1S(=O)(=O)NCC(C)c1ccccc1 (configuration not stated) ?
FUS suppressor: inconclusive; TDP-43 yeast inh: 35µM*; Abeta yeast res: inactive

How did COCc1cc(CNC(=O)C2CCC(=O)N(Cc3cccc(OC)c3)C2)[nH]n1 (configuration not stated) do in these assays?
MmCpn inh: -1%; FUS suppressor: inactive; CCT chaperon mod: -48*; TDP-43 yeast inh: 15%; Abeta yeast res: inactive; aSyn yeast inh: 4%

Screens as filed in PubChem.
